Our source for the z-score values is PubChem BioAssay.

Molecules are shown by their SMILES. Unmarked numbers belong to inactive results. Active and inactive are the calls of the source.
Also: test concentration not given here.

The nature of the first assay: yeast growth modulation, basal conditions, primary screen, YJM789 clinical isolate, OD600, 24 h (AID 1089).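 Also: growth of clinical yeast isolate S. cerevisiae YJM 789 seeded 1000 cells per well.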 As to conditions: S. cerevisiae YJM789 growth, higher = more signal, called active from +8 up or from −8 down.
`CN1C2C=C(CCCO)C(C3C(=O)N(C(N)=O)C(=O)C32)C1c1cccs1` (stereo not given): the z-score is 1.06.
Still for that read-out and setting: next, `CN(C)CCCNC(=O)[C@@H]1c2ccccc2C(=O)N(Cc2ccc(OC(F)(F)F)cc2)[C@H]1c1ccc(CO)cc1`: -1.02; `CC(C)(C)OC(=O)CC[C@]1(C(=O)NCCN2CCOCC2)N=C(c2ccc(OCCCO)cc2)O[C@H]1c1ccccc1`: 0.681.
As for `CC(C)CNC(=O)[C@@H]1c2ccccc2C(=O)N(Cc2cc(F)cc(C(F)(F)F)c2)[C@H]1c1ccc(CO)cc1`, the z-score is -0.212.
Still for that read-out and setting: with `C=C(/C(=C/C[C@@H](OC(=O)c1ccncc1)c1ccc(OCCO)cc1)c1cc(C(=O)OC)ccc1OC)C(C)C` the figure was 0.412; with `C=C(CCCC)/C(=C/C[C@@H](OC(=O)c1ccncc1)c1cccc(OCCO)c1)c1cnc2ccccc2c1`, -2.12; with `C=CCOC(=O)[C@H]1[C@@H]2C(=O)O[C@@H](c3ccccc3)[C@@H](c3ccccc3)N2[C@@H](c2ccc(OCCOC(=O)[C@H]3C[C@H]4C(=O)N[C@@H](Cc5ccccc5)C(=O)N4[C@H]3c3cccc(OCCO)c3)cc2)[C@]12C(=O)Nc1ccc(I)cc12`, 0.731.
Same read-out and setting: with `Cc1ccc(S[C@]2(C(=O)NC3CC3)CC(=O)N(Cc3ccccc3Cl)[C@@H]2c2ccc(CO)cc2I)cc1` the figure was -0.362; with `C[C@@H]1ON(c2ccc(C(=O)OC(C)(C)C)cc2)[C@H](c2ccc(Br)cc2)[C@H]1C(=O)N1C(=O)OC[C@H]1Cc1ccccc1`, 0.689.

A further assay is described as follows: fission yeast growth modulation, primary screen, strain 972, OD600, 24 h, no modulator (AID 1090).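 Also: basal condition with compound alone and no growth modifier present.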 The conditions noted are these: S. pombe 972 growth, higher = more signal, called active from +8 up or from −8 down.
Turning to `COc1ccc(C(O)C2C=CC3C(=O)N(c4ccccc4)C(=O)C3N2Nc2ccc(C#N)cc2)c2ccccc12` (stereo not given), the z-score is 2.35.
Same read-out and setting: next, `COCCOC(=O)N1C(=O)[C@@]2(c3ccccc31)[C@H](C(=O)N1CCN(c3ncccn3)CC1)[C@H]1C(=O)O[C@H](c3ccccc3)[C@H](c3ccccc3)N1[C@@H]2c1ccc(OCCO)cc1`: 1.1.
Still for that read-out and setting: next, `CC=CC(O)C1C=CC2C(=O)N(c3ccccc3)C(=O)C2N1Nc1ccccc1` (stereo not given): -0.32; `Cc1ccc(S[C@]2(C(=O)NCC(F)(F)F)CC(=O)N(Cc3ccccc3)[C@@H]2c2ccc(CO)cc2)cc1`: -1.2; `[N-]=[N+]=Nc1ccccc1C[C@@]1(C(=O)O)N=C(c2ccc(OCCCO)cc2)O[C@@H]1c1ccccc1`: -0.85.
On the same count and under the same terms, next, `COCCCNC(=O)[C@]1(Cc2ccccc2CN=[N+]=[N-])N=C(c2ccc(OCCCO)cc2)O[C@@H]1c1ccccc1`: -0.0448; `CC(C)OC(=O)CC(=O)CC(O)c1cccc(C#N)c1` (stereo not given): -0.0003.
`CCCC=C(CCC)[C@@H](NP(=O)(c1ccccc1)c1ccccc1)c1ccc(C(F)(F)F)cc1`: the z-score is 0.423.
On the same count and under the same terms, with `CCCN1C(=O)[C@]2(Cc3ccccc3)N=C(c3ccc(OCCCO)cc3)O[C@@H]2c2ccccc21` the figure was -1.88; with `C[C@]12C(=O)N(CCCCCCO)[C@@H]3C(=O)N(c4ccc(Cl)cc4)CC=CC31O[C@@H]1/C=C\CCCOC(=O)C12` (stereo not given in full), -1.63.
The same measure, in the same setting: next, `COCCOC(=O)N1C(=O)[C@@]2(c3ccccc31)[C@H](c1ccc(OCCO)cc1)N1[C@H](c3ccccc3)[C@H](c3ccccc3)OC(=O)[C@H]1[C@@H]2C(=O)Nc1nc2ccccc2s1`: 0.371.
Same read-out and setting: with `C=CCN1Cc2ccccc2C[C@@]2(N=C(c3ccc(OCCCO)cc3)O[C@H]2c2ccccc2)C1=O` the figure was -11.1 (active).
Consider `CN(C)CCCCNC(=O)[C@H]1C[C@H]2C(=O)N3CCC[C@H]3C(=O)N2[C@H]1c1ccc(O)cc1`, for which the z-score was 1.1.
Regarding `COC1(C)CN(Cc2ccccc2Br)[C@H](/C=C/c2ccccc2)[C@H](Cc2ccccc2)O1` (stereo not given in full), the z-score was 0.239.
Consider `COc1cc(OC)c(C(O)C2C=CC3C(=O)N(c4ccccc4)C(=O)C3N2Nc2ccc(C#N)cc2)cc1Br` (stereo not given), for which the z-score was 1.86.
Still for that read-out and setting: with `O=C(O)[C@]1(Cc2ccccc2)N=C(c2ccc(OCCCO)cc2)O[C@@H]1c1ccccc1` the figure was -0.695; with `O=C1c2ccccc2[C@@]2(Cc3ccccc3N(C3CC3)C2=O)[C@H](c2ccc(CO)cc2)N1C1CCCCC1`, 0.285.
Still for that read-out and setting: with `COCCOC(=O)N1C(=O)[C@@]2(c3cc(C#CCC(C(=O)OC)C(=O)OC)ccc31)[C@H](c1ccc(OCCO)cc1)N1[C@H](c3ccccc3)[C@H](c3ccccc3)OC(=O)[C@H]1[C@@H]2C(=O)N1CCN(c2ncccn2)CC1` the figure was 0.934; with `O=C1O[C@@H](c2ccccc2)[C@@H](c2ccccc2)N2[C@@H](c3ccccc3OCCO)[C@]3(C(=O)Nc4ccc(C#CCCO)cc43)[C@@H](C(=O)N3CCN(c4ncccn4)CC3)[C@H]12`, -0.631; with `COc1cc(CO)cc(I)c1O[C@H]1C=C(C(=O)NCCO)C[C@@H](N(CC2CCCCC2)C(=O)c2ccc(C(F)(F)F)cc2)[C@@H]1O`, -0.169.
Same read-out and setting: next, `Cc1c(NC(=O)/C(C#N)=C/C=C/c2ccccc2[N+](=O)[O-])c(=O)n(-c2ccccc2)n1C`: -0.322; `CCC[C@@H]1C[C@@]1(CCC)[C@@H](NP(=O)(c1ccccc1)c1ccccc1)c1ccc(Cl)cc1`: 0.095; `C=CCN1C(=O)[C@]2(CC=C)N=C(c3ccc(OCCCO)cc3)O[C@@H]2c2ccccc21`: -2.79.
Turning to `O=C1c2ccccc2[C@](Cc2ccccc2I)(C(=O)NCCN2CCOCC2)[C@H](c2ccc(CO)cc2)N1Cc1ccccc1`, the z-score is 0.0239.
On the same count and under the same terms, next, `COC(=O)[C@@]1(Cc2ccc(F)cc2)[C@H]2c3cc(C(=O)N4CCCC4)n(CCc4c[nH]c5ccc(OC)cc45)c3C[C@H]2CN1C(=O)c1ccccc1`: -0.156.
On to `O=C1c2ccccc2[C@](Cc2ccccc2I)(C(=O)NCc2ccccc2)[C@H](c2ccc(CO)cc2)N1C1CCCCC1`, for which the z-score is -1.32.
On the same count and under the same terms, with `COCC(=C=CC[C@H](O)c1cccc(OCCO)c1)C[C@H](O)c1ccccn1` the figure was 0.44; with `CN1C2C=C(CCCO)C(C3C(=O)N(C(N)=O)C(=O)C32)C1c1cccs1` (stereo not given), 1.1.
Turning to `CN(C)CCCNC(=O)[C@@H]1c2ccccc2C(=O)N(Cc2ccc(OC(F)(F)F)cc2)[C@H]1c1ccc(CO)cc1`, the z-score is -1.06.
On the same count and under the same terms, with `CC(C)(C)OC(=O)CC[C@]1(C(=O)NCCN2CCOCC2)N=C(c2ccc(OCCCO)cc2)O[C@H]1c1ccccc1` the figure was 0.0586; with `CC(C)CNC(=O)[C@@H]1c2ccccc2C(=O)N(Cc2cc(F)cc(C(F)(F)F)c2)[C@H]1c1ccc(CO)cc1`, -0.758; with `C=C(/C(=C/C[C@@H](OC(=O)c1ccncc1)c1ccc(OCCO)cc1)c1cc(C(=O)OC)ccc1OC)C(C)C`, 0.252.
Still for that read-out and setting: with `C=C(CCCC)/C(=C/C[C@@H](OC(=O)c1ccncc1)c1cccc(OCCO)c1)c1cnc2ccccc2c1` the figure was -1.98; with `C=CCOC(=O)[C@H]1[C@@H]2C(=O)O[C@@H](c3ccccc3)[C@@H](c3ccccc3)N2[C@@H](c2ccc(OCCOC(=O)[C@H]3C[C@H]4C(=O)N[C@@H](Cc5ccccc5)C(=O)N4[C@H]3c3cccc(OCCO)c3)cc2)[C@]12C(=O)Nc1ccc(I)cc12`, 1.
`Cc1ccc(S[C@]2(C(=O)NC3CC3)CC(=O)N(Cc3ccccc3Cl)[C@@H]2c2ccc(CO)cc2I)cc1`: the z-score is -1.83.
Consider `C[C@@H]1ON(c2ccc(C(=O)OC(C)(C)C)cc2)[C@H](c2ccc(Br)cc2)[C@H]1C(=O)N1C(=O)OC[C@H]1Cc1ccccc1`, for which the z-score was 0.716.
